In all, about 310,000 compounds went through this assay and about 17,000 (5.5%) were called active. Another 11% or so got no clear call; they are omitted. Calls come from the whole dose curve; as a rule, active = well fitted inhibition curve with a large enough effect; inconclusive = small, poorly fitted or top-dose-only effect, or effect the other way; inactive = no such curve, though single readings can be large or run the other way. Shown is part of a subset that was picked to be rich in actives. A call without a number means that no potency is given here.
molecular target: Nuclear receptor ROR-gamma (Mus musculus) (UniProt P51450); experiment: qHTS for inhibitors of ROR gamma transcriptional activity; conditions: Drosophila S2 Gal4-RORgamma UAS-luciferase reporter, 20 h; series mostly up to 53.6 µM; note: nearly all actives have a fitted effect of over 60% in size
Outline: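 Drosophila Schneider cells stably carrying a metallothionein-driven Gal4 DBD–ROR gamma fusion and a UAS-Photinus luciferase reporter were exposed to compound for 1 hr, then induced with copper sulfate (700 uM final) for 20 hr at ambient temperature before luminescence reading.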
Potency is the fitted concentration of half-maximal effect.

Sequence of Nuclear receptor ROR-gamma (Mus musculus) (P51450 whole entry, looked up, the tested form may be a part): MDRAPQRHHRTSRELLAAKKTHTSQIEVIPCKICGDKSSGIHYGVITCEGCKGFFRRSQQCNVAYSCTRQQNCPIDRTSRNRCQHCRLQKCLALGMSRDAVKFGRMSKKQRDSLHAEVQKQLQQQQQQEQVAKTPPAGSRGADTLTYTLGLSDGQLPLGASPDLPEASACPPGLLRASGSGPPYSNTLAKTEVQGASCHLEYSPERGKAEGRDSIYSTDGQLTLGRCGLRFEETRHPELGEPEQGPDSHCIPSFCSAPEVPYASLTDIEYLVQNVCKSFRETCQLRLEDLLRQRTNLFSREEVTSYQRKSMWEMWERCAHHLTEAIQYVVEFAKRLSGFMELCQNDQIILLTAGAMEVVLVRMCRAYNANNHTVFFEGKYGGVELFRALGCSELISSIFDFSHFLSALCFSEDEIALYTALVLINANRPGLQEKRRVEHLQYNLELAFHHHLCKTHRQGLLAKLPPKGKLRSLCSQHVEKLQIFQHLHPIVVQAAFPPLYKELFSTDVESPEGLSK

| Compound | Potency |
| --- | --- |
| CCN(CC(=O)NCCCN1CCOCC1)S(=O)(=O)c1cc(Cl)ccc1Cl | inactive |
| CCN1CC=C2C(C#N)=C(N)C(C#N)(C#N)[C@H](c3ccoc3)[C@H]2C1 | inactive |
| Cn1c(C(=O)NCCc2ccsc2)cc2c(=O)n(C)c3ccccc3c21 | inactive |
| CCc1cc(=O)oc2c(C)c(OCC(=O)NCCN3CCOCC3)ccc12 | inactive |
| O=C(Nc1cccc(C(F)(F)F)c1)c1cnccn1 | inactive |
| O=C(/C=C/c1ccco1)NC(=S)N1CCCCC1 | 3.98 µM (active) |
| Cc1ccc(F)cc1NC(=O)c1ccc2c(c1)OCO2 | inactive |
| Cc1cc(C)cc(NC(=O)NCc2ccccn2)c1 | inactive |
| O=C(c1cc2ccccc2o1)N1CCN(c2cccc(C(F)(F)F)c2)CC1 | inactive |
| CCOc1cccc(-n2nnnc2-c2ccc(OC)cc2)c1 | inactive |
| Cc1csc(=NC(=O)c2ccccc2)n1CCO | inactive |
| CCCn1c(C2CCCN2c2nc(-c3ccc(C)cc3)cs2)nc2cc(Cl)c(N3CCCCC3)cc21 (configuration not stated) | 10 µM (active) |
| CCOc1ccc(CN2CCN(CCCc3ccccc3)C(CCO)C2)cc1 (configuration not stated) | inactive |
| CCOC(=O)C1(Cc2ccccc2C)CCCN(S(C)(=O)=O)C1 (configuration not stated) | inactive |
| COc1cc(C(=O)NCc2nnc(SCC(=O)Nc3nc4ccc(C)cc4s3)o2)cc(OC)c1OC | 2.51 µM (active) |
| COc1ccc(OCCC(=O)c2ccc(OC)cc2)cc1 | inactive |
| CCC1=C/C(=C\c2ccc3c(c2)OCO3)C(=O)S1 | inactive |
| CCOC(=O)N1CCN(C(=O)C2CCN(c3ncnc4c3sc3cccc(F)c34)CC2)CC1 | inactive |
| CCCCC(CC(C)O)c1n[nH]c(=S)n1-c1ccccc1 (configuration not stated) | inactive |
| CC(=O)N1CCCc2cc(S(=O)(=O)N3CCCC(C(=O)NCc4ccc(Cl)cc4)C3)ccc21 (configuration not stated) | inactive |
| COc1ccc(CNC(=O)/C(C#N)=C/c2cccc(OC)c2OC)cc1 | inactive |
| COc1ccccc1/C=C/C(=O)NC1CC2CCC1C2 (configuration not stated) | inactive |

| Compound | Potency |
| --- | --- |
| Brc1ccc(Nc2c3c(nc4ncnn24)CCC3)cc1 | 12.6 µM (active) |
| CCOc1cc(-c2noc(CCCC(=O)NC3CCCCC3)n2)ccc1OC | inactive |
| Cc1c2c(nc3ccccc13)-c1cccc(=O)n1C2 | 8.91 µM (active) |
| COc1ccc(-c2nonc2NC(=O)c2oc3ccc(F)cc3c2C)cc1OC | inactive |
| CS(=O)(=O)c1ccc2nc(NC(=O)c3ccc(Cl)nc3)sc2c1 | inactive |
| COc1ccccc1OCCNC(=O)CCNC(=O)c1ccccc1Cl | inactive |
| COc1ccc(NC(=O)C2CCN(S(=O)(=O)c3ccc4[nH]c(=O)oc4c3)CC2)c(OC)c1 | inactive |
| O=C(COC(=O)c1ccccn1)Nc1cccc2ccccc12 | inactive |
| O=C(NCCN1CCOCC1)c1ccc2c(c1)ncn2C1CCCC1 | inactive |
| Cc1coc2c(O)cc3c(c12)OC1(N2CCCCC2)C(=O)NCCCC31 (configuration not stated) | 12.6 µM (active) |
| COc1ccc(C(=O)NC2CC2)cc1OC1CCN(Cc2ccc(SC)cc2)CC1 | inactive |
| Cn1c(-c2sc3cc(C(F)(F)F)cnc3c2-c2ccccc2)n[nH]c1=S | 2.82 µM (active) |
| CC1CCN(Cc2nc(-c3ccc(Cl)cc3)no2)CC1 | inactive |
| COc1ccccc1CNC(=O)c1ccc(CS(=O)(=O)c2ccccc2)o1 | inactive |
| Cc1ccc(-c2cc(C(F)(F)F)n3ncc(C(=O)N4CCCCC4c4cccnc4)c3n2)cc1 (configuration not stated) | inactive |
| Cc1ccc2oc(C(=O)N3CCN(C)C[C@@H]3C(C)C)c(C)c2c1 | inactive |
| CCOC(=O)N1CCN(C(=O)c2ccc3c(=O)n(CCc4ccc(OC)c(OC)c4)c(=O)[nH]c3c2)CC1 | inactive |
| Cc1nn2c(=O)cc(COC(=O)c3ccc(NC(=O)C(C)(C)C)cc3)nc2s1 | inactive |
| CCNC(=O)c1cnn(-c2ccccc2)c1-c1ccccc1 | inactive |
| Cc1ccc(NC(=O)c2ccn(C(=O)Nc3ccccc3)n2)c(C)c1 | inactive |
| O=C(N/N=C/c1ccc([N+](=O)[O-])cc1)c1c[nH]c2ccccc12 | inactive |
| O=C1CCC(C(=O)Nc2ccc(OC(F)F)cc2)N1 (configuration not stated) | inactive |

| Compound | Potency |
| --- | --- |
| O=C(N/N=C/c1c[nH]c2ccccc12)c1cc2ccccc2o1 | inactive |
| Cc1ccc(NC(=S)Nc2ccc(F)cc2)cc1 | 11.2 µM (active) |
| CCN(CC(=O)NC(=O)NCc1ccccc1)Cc1nc2ccccc2c(=O)[nH]1 | 0.355 µM (active) |
| CC(=O)NCCc1ccc(S(=O)(=O)Nc2ccc(C)c(S(=O)(=O)N3CCOCC3)c2)cc1 | inactive |
| Cc1[nH]c2ccccc2c1CCN(Cc1cccs1)C(=S)NC(C)(C)C | inactive |
| CCOC(=O)c1cc2cc3ccccc3cc2oc1=O | inactive |
| O=C(/C=C/c1ccc(Cl)c([N+](=O)[O-])c1)c1cccnc1 | inactive |
| COc1cc(NC(=S)NCc2ccc(S(N)(=O)=O)cc2)cc(OC)c1 | inactive |
| Cc1onc(C(=O)NN)c1C(=O)N1CCN(C(c2ccccc2)c2ccccc2)CC1 | inactive |
| Cc1cccc([C@@H]2[C@@H]3C(=O)N(Cc4ccccc4)C(=O)[C@@H]3[C@]3(C)C(=O)N(c4ccc(Br)cc4)C(=O)N23)c1 | inactive |
| Cc1cc(C)cc(N(CC(=O)NC2CCCC2)C(=O)CCC(=O)Nc2nccs2)c1 | inactive |
| CCCc1cc(-c2n[nH]c(=S)n2Cc2ccccc2)cs1 | 4.47 µM (active) |
| O=C(CN1CCN(Cc2ccccc2)CC1)Nc1ccc(F)c(F)c1 | inactive |
| CCCCc1ccc(NC(=S)NCCCN2CCOCC2)cc1 | 10 µM (active) |
| Cc1cccc(N(C(=O)c2sc(C)nc2C)C(C(=O)NCC2CCCO2)c2ccccc2)c1 (configuration not stated) | inactive |
| COc1cc(N2C(=O)CSC2=S)cc(OC)c1OC | inactive |
| O=C1/C(=C/c2ccc(F)cc2)SC(=S)N1CCCC(=O)N1CCCCC1CCO (configuration not stated) | inactive |
| COc1ccccc1-n1cn[nH]c1=S | inactive |
| Cc1ccc(N(CC(=O)NCC2CCCO2)C(=O)CNS(=O)(=O)c2ccc(Cl)cc2)cc1 (configuration not stated) | inactive |
| C=CCOc1ccc(/C=C2/C(=O)ON=C2C)cc1OCC | inactive |
| CC1C(=O)Nc2ccccc2N1C(=O)c1c(F)cccc1F (configuration not stated) | inactive |
| Cc1ccccc1NC(=S)NNC(=O)c1cccc(Br)c1 | 11.2 µM (active) |

| Compound | Potency |
| --- | --- |
| COc1ccc(-c2csc(N3CCN(Cc4ccc5c(c4)OCO5)CC3)n2)cc1 | inactive |
| CCc1ccc(OCC2c3cc(OC)c(OC)cc3CCN2C(C)=O)cc1 (configuration not stated) | inactive |
| Cc1cc(Nc2ccc(Cl)cc2)nc(N2CCOCC2)n1 | inactive |
| O=C(/C=C/NNC(=O)c1cccc(Br)c1)c1ccccc1 | inactive |
| CC(Sc1nncn1C)C(=O)Nc1cc(C(F)(F)F)ccc1N1CCOCC1 (configuration not stated) | inactive |
| CC(=O)Nc1cccc(/C(C)=N/NC(=O)c2ccccc2Cl)c1 | inactive |
| COc1ccc(/C=C2\SC(=N)N(c3ccc(F)cc3)C2=O)cc1 | inactive |
| O=C(COc1ccc2c3c(c(=O)oc2c1)CCCC3)NCC(O)c1ccccc1 (configuration not stated) | inactive |
| O=C(Nc1ccccc1N1CCCC1)c1ccc2ccccc2c1 | inactive |
| O=C(/C=C/c1cn(-c2ccccc2)nc1-c1ccc2c(c1)OCCO2)NCCCN1CCOCC1 | 17.8 µM (active) |
| COc1cccc(C(=O)Nc2nnc(S(=O)(=O)N3CCCCC3)s2)c1 | inactive |
| Cc1ccc(N2CCN(C(=O)c3cccs3)CC2)c(C)c1 | inactive |
| CCc1nnc(NS(=O)(=O)c2ccc(N=Cc3c(C)[nH]n(-c4ccc(C)cc4)c3=O)cc2)s1 | inactive |
| O=C(NNC(=O)c1ccco1)Nc1ccccc1 | inactive |
| Cc1ccc(C)c(N2CCN(C(=O)CCCCCn3c(=S)[nH]c4ccc(N5CCOCC5)cc4c3=O)CC2)c1 | 10 µM (active) |
| Cc1cc(C)cc(NC(=O)C2CCCN2S(=O)(=O)c2cccc3cccnc23)c1 (configuration not stated) | inactive |
| CCC(C)(C)n1nnnc1C(c1ccc(OC)c(OC)c1)N1CCN(C(=O)c2ccco2)CC1 (configuration not stated) | inactive |
| CCOc1ccc(NC(=O)c2cccc3c2C(=O)N(CC2CCCO2)C3)cc1 (configuration not stated) | inactive |
| CCCCOC(=O)c1ccc(N2C(=O)CC(N3CCN(C/C=C/c4ccccc4)CC3)C2=O)cc1 (configuration not stated) | inactive |
| FC(F)(F)c1cccc(N/N=C/c2ccccc2)c1 | inactive |
| Cc1cc(C)cc(NC(=O)NC2CCCCCCC2)c1 | inactive |
| CCOC(=O)CNC(=O)CSc1nnc(COc2ccc(Cl)cc2)n1CC | 7.94 µM (active) |

| Compound | Potency |
| --- | --- |
| CC(=O)Cc1nsc(NC(=O)c2csc3c2CCCC3)n1 | inactive |
| O=C1CCN(C(=S)NCCc2ccccc2)CC1 | inactive |
| O=C(NCCOc1cccnc1)c1ccc(OC2CCN(Cc3ccccn3)CC2)cc1 | inactive |
| Cc1ccc(CNC(=O)Cn2cnc(S(=O)(=O)N3CCCCC3)c2)o1 | inactive |
| COc1cnc(-c2ccccn2)nc1Oc1ccc(C(C)(C)C)cc1 | 5.62 µM (active) |
| CCOc1ccc(S(=O)(=O)N2CCN=C2Cc2ccccc2)cc1C | inactive |
| COc1ccc2oc(C(=O)NCc3ccco3)c(C)c2c1 | inactive |
| CCCCN1CCNC1=S | 12.6 µM (active) |
| O=S(=O)(c1ccc(Cl)s1)N1CCC2(CC1)OCCO2 | inactive |
| COc1cc(/C(=C/c2ccccc2)c2ccccc2)c2c(c1)oc1ccccc12 | inactive |
| COc1cccc(NC(=O)CCc2nnc3ccc(N4CCC(C)CC4)nn23)c1 | inactive |
| O=C(CCC(=O)Nc1ccccc1)N/N=C/c1ccccc1F | inactive |
| O=C(Cc1cccs1)Nc1nnc(C2CC2)s1 | inactive |
| O=C(NCCc1ccccc1)c1ccc(OCCOc2ccccc2)cc1 | inactive |
| Cc1noc(C)c1/C=N/Nc1ccc2ccccc2n1 | inactive |
| O=S(=O)(NC1CCCC1)c1ccc(-n2cnnn2)cc1 | inactive |
| O=C(c1ccco1)N(Cc1nc2ccccc2c(=O)[nH]1)C1CCCC1 | 1.58 µM (active) |
| COc1ccc(-c2cc(C(=O)NCc3ccco3)no2)cc1OC | inactive |
| Cc1[nH]c2ccccc2c1C(=O)CN1CC(C)CC(C)C1 (configuration not stated) | inactive |
